Where “and” joins values, the source holds several entries; their conditions need not be identical. Equal entries are not always repeated. Among all 260,000 compounds or so, about 1,500 (0.58%) were called active. Inconclusive results (about 5%) are left out.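 The calls were made as follows: active = inhibition above a set limit at one or more doses, reproduced on every date tested; inconclusive = results disagree between test dates, or hit never tested in dose response; inactive = the rest.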 The list is a sample of the results. Potency and affinity values are given separately.
Target: Virion infectivity factor (Human immunodeficiency virus type 1 group M subtype B (isolate BH10)) + Virion infectivity factor (Human immunodeficiency virus type 1 group M subtype B (isolate BRU/LAI)) + Virion infectivity factor (Human immunodeficiency virus type 1 group M subtype B (isolate PCV12)) + Virion infectivity factor (Human immunodeficiency virus type 1 group M subtype B (isolate HXB2)) + DNA dC->dU-editing enzyme APOBEC-3G (Homo sapiens) (UniProt P69720+P69721+P69722+P69723+Q9HC16)
Test: HIV-1 Vif–A3G interaction blockers – biochemical, TR-FRET, GST-Vif 1-94, biotin-A3G peptide, dose response retest, primary screen (AID 1117319);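 also: Vif residues 1-94 fused to GST binding biotinylated APOBEC3G peptide 110-148; 0% = full assay without inhibitor and 100% = GST in place of GST-Vif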
Details: TR-FRET GST-Vif / biotin-A3G peptide binding; active compounds read high

inhibition, inactive:
O=C(c1ccncc1)N1N=C(C2CC2)CC1(O)C(F)(F)F (stereo not drawn) -2.38%
CCOC(=O)c1c(C)oc(=O)c(CC)c1O -0.93%
Cc1ccc(S(=O)(=O)N2C[C@H]3C(=O)C[C@@H](c4ccc(Cl)cc4)N(S(=O)(=O)c4ccccc4C)[C@H]3C[C@H]2c2ccccc2)cc1 -0.22%
O=C(CSCc1c(Cl)cccc1Cl)NN=C1CCCC1 15.1%
CCOC(=O)C1CCCN(c2c(NCC3CCCN3CC)c(=O)c2=O)C1 (stereo not drawn) 1.77%
CC(=O)N1Cc2ccccc2CC1C(=O)NCc1ccccc1F (stereo not drawn) 0.3%
O=C(O)c1ccc2nc(-c3ccco3)c(-c3ccco3)nc2c1 -0.3%
CCCNC(=O)c1ccc2nc(-c3ccccc3)c(-c3ccccc3)nc2c1 -1.93%
C=CCNC(=O)c1ccc2nc(-c3ccccc3)c(-c3ccccc3)nc2c1 -4.35%
O=C(NC1CCCCC1)c1cc(-c2ccco2)on1 2.76%
O=C(NCCO)c1ccc(Cl)c(Cl)c1 -3.78%
CCc1nc2ccc(C(=O)NCc3ccco3)cc2nc1CC 3.69%
CCOCCCNC(=O)c1ccc2nc(-c3ccc(OC)c(OC)c3)c(-c3ccc(OC)c(OC)c3)nc2c1 -0.07%
CCc1nc2ccc(C(=O)NCCc3ccco3)cc2nc1CC 9.44%
CC(=O)Nc1ccccc1S(=O)(=O)CC1CC1(Cl)Cl (stereo not drawn) 4.64%
CC(=O)Nc1cccc(N(C)C)c1 6.55%
Cc1cc(NS(C)(=O)=O)c(=O)n(Cc2cccc(C(F)(F)F)c2)c1 0.67%
CSCC(=O)N1CCCC(CNC(=O)c2ccccc2Cl)C1 (stereo not drawn) -7.52%
COc1ccc(OCCSc2ncccn2)cc1 -7.11%
COC(=O)c1nc(NC(=O)c2ccc(Br)cc2)n[nH]1 23.4%
CCOc1ccc(N(C)S(=O)(=O)c2ccc3[nH]cc(C(=O)NCCOC)c(=O)c3c2)cc1 0.42%
COc1ccc(-c2c(-c3ccc(O)cc3O)n[nH]c2C)cc1OC 6.2%
CCOc1cccc(C2C(C(=O)c3ccc(C)o3)=C(O)C(=O)N2c2nccs2)c1 (stereo not drawn) -6.71%
O=C(N/N=C/c1ccc(OC(=O)c2ccccc2)c([N+](=O)[O-])c1)c1ccc(O)cc1 2.33%
CCOC(=O)N=Nc1c2ccccc2c2nc3no[nH]c3nc12 8.41%
Cc1ccc2cc(CN(C(=O)c3ccco3)c3cccc(C)c3C)c(=O)[nH]c2c1 -8.5%
C#Cc1ccc([C@@H]2C=C(C(=O)OCC=C)O[C@H](OCc3ccc(CO)cc3)C2)cc1 6.58%
COc1ccc(/C=C(\C#N)C(=O)Nc2ccc3[nH]c(=O)[nH]c3c2)cc1 11.7%
COc1ccc(NC(=O)c2ccc(Br)o2)cc1 6.22%
CCOCCCNC(=O)/C(C#N)=C/c1ccc([N+](=O)[O-])o1 26.7%
COc1ccc(NC(=O)/C(C#N)=C/c2ccc3c(c2)n(C)c(=O)n3C)cc1 1.72%
Cc1ccc(NC(=O)/C(C#N)=C/c2ccc(Sc3nc(C)cc(C)n3)o2)cc1 -1.36%
N#C/C(=C\c1ccc(-c2ccc(C(=O)O)cc2)o1)C(=O)Nc1ccc(F)cc1 15.6%
N#C/C(=C/c1ccc(F)cc1)C(N)=S -0.15%
N#C/C(=C/c1ccc(Br)o1)C(N)=O 10.3%
CC(=O)OC12CC3CC(C1)C(=NO)C(C3)C2 -2.41%
COc1ccc(Cn2cnc3c(NS(C)(=O)=O)c(C)c(C)cc32)cc1 -0.98%
Cc1ccc(-c2nc(CS(=O)CC(=O)NCCN3CCCCCC3)c(C)o2)cc1 (stereo not drawn) -1.41%
COc1ccc(-n2c(SCC(=O)Nc3ccc(C(=O)O)cc3)nnc2-c2ccccc2)cc1OC 4.7%
O=C(N/N=C/c1cc(Br)c(O)c(Br)c1)c1cccnc1 -0.54%
Cc1cc(C)cc(NC(=O)c2ccc(NC(=O)C3C4CC5OC(=O)C3C5C4)cc2)c1 (stereo not drawn) -3.35%
CCn1c(C)nnc1SCC(=O)Nc1cccc(C(F)(F)F)c1 -2.71%
CN(C(=O)c1ccc(C#N)cc1)c1nnc(-c2ccccn2)s1 -7.43%
Cc1ccc2nc3c(c(C(=O)O)c2c1)CCC3 32.8%
CCc1ccc2nc3c(c(C(=O)O)c2c1)CCC3 23.1%
Cc1c(C(=O)O)sc(=S)n1CCOc1ccccc1 5.91%
O=C(CCN1CCN(S(=O)(=O)c2ccc(Cl)cc2)CC1)Nc1ccc(F)cc1 1.22%
Cc1cc(O)c(C(C)C)cc1N=Cc1ccc(N(C)C)cc1 12.6%
Cc1cc(O)c(C(C)C)cc1N=Cc1ccccc1[N+](=O)[O-] -2.95%
COc1cccc(C=Nc2ccccc2C#N)c1O 14.7%
Cc1cc(O)c(C(C)C)cc1N=Cc1ccccc1O -2.17%
O=C(CC(O)(c1ccccc1)c1ccccc1)Nc1ccccn1 -5.64%
O=C1Nc2ccccc2C(=O)C1(Cl)Cc1ccccc1 (stereo not drawn) 2.05%
Cc1ccc(OCC(=O)OCc2nc3scc(-c4ccccc4)c3c(=O)[nH]2)cc1C -11.5%
Cn1c(=O)c2c(nc(SCCCC#N)n2Cc2ccccc2F)n(C)c1=O 5.84%
Cn1c(=O)c2c(nc(SCc3nn[nH]n3)n2Cc2ccccc2F)n(C)c1=O 26.4%
COc1ccccc1-n1cnc2cc(NCc3ccccc3O)ccc21 5.69%
Cc1ccccc1-n1cnc2cc(NCc3cccs3)ccc21 4.79%
COc1ccc(CC(=O)Nc2ccc(S(=O)(=O)Nc3cc(C)nc(C)n3)cc2)cc1OC -3.26%
CC(C)c1ccc(CCNC(=O)CCNC(=O)c2ccc(Br)cc2)cc1 -4.69%
Oc1c(Br)cc(Br)cc1C=NCc1ccccc1 -9.44%
Oc1ccccc1C=NCC(O)c1ccccc1 (stereo not drawn) 22%
COc1cccc(C=NCC(C)N=Cc2cccc(OC)c2O)c1O (stereo not drawn) 1.39%
Oc1cccc(C=NCc2ccccc2)c1 -4.5%
COC(=O)c1ccc(C2C(Oc3ccccc3)C(=O)N2CCc2ccc(F)cc2)cc1 (stereo not drawn) -5.73%
C=CCN(C(=O)CCS(=O)(=O)c1cccc2nsnc12)c1ccccc1 -10%
Cc1ccc(NC(=O)CN2C(=O)NC(C)(c3ccc(Cl)cc3)C2=O)cc1S(=O)(=O)N1CCOCC1 (stereo not drawn) 19.2%
CC(=O)c1ccc(S(=O)(=O)Nc2ccc(C(=O)NCC(c3cccs3)N3CCOCC3)cc2)cc1 (stereo not drawn) 3.75%
CC1(C)Cc2cccc(OCC(=O)N3CCN(c4ccccc4F)CC3)c2O1 -1.24%
c1ccc(N(c2ccccc2)c2nc(-n3ccnc3)nc(-n3ccnc3)n2)cc1 -4.38% and -2.66%
CN(c1ccccc1)c1nc(-n2ccnc2)nc(-n2ccnc2)n1 -3.98%
O=C(NCCC1=CCCCC1)c1ccc2c(=O)n3c(nc2c1)CCCCC3 -3.44%
Cc1cc(C)nc(N2CCCC(C(=O)NCc3ccc4c(c3)OCO4)C2)n1 (stereo not drawn) -5.32%
COc1cc(C)c(NC(=O)COc2cccc3c2OC(C)(C)C3)cc1OC -1.98%
[O-][n+]1onc2c3ccnnc3ccc21 0.24%
Cc1cc2c(ccc3c2no[n+]3[O-])nn1 7.27%
CCOc1ccc(CCNC(=O)c2cccc(S(=O)(=O)N3CCCCC3)c2)cc1OCC -3.3%
O=C(Cn1c(=S)[nH]c2ncccc2c1=O)NCCc1ccccc1 -0.88%
O=C(NCCCN1CCOCC1)c1ccc2c(=O)n(Cc3ccccc3)c(=S)[nH]c2c1 -10.2%
CCOC(=O)C1=C(O)c2ccccc2C(=O)/C1=C\c1ccc(CC)cc1 31.5%
CCOC(=O)C1=C(Cc2ccc(OC)cc2)C(=O)c2ccccc2C1=O 24.3%
CCN(CC)/C(=N\S(=O)(=O)c1ccc(F)cc1)c1ccccc1 3.32%
COCCNC(=S)N1CCCN(c2nc3cc(C)ccc3cc2C#N)CC1 3.12%
Cc1ccc(S(=O)(=O)N(Cc2ccccc2)c2ccccc2C(=O)NCc2cccnc2)cc1 1.8%
COc1ccc(NCc2n[nH]c(=O)c3ccccc23)cc1 4.49%
O=c1[nH]nc(CNc2ccc(C(F)(F)F)cc2)c2ccccc12 -3.84%
CC(NC(=O)COC(=O)c1cc(S(=O)(=O)N2CCOCC2)ccc1F)c1ccccc1 (stereo not drawn) 4.22%
Cc1ccc(S(=O)(=O)Nc2cccc(C(=O)N3CCC(C(N)=O)CC3)c2)cc1 -11.3%
O=C(CSc1nc2ccccc2c(=O)n1-c1ccccc1Cl)Nc1cccc(S(=O)(=O)N2CCOCC2)c1 12.8%
Cc1cc(C)nc(NS(=O)(=O)c2ccc(NC(=O)c3cc(=O)c4ccccc4o3)cc2)n1 -13.1%
Cc1ccc(C(=O)NC(=S)NNC(=O)COc2ccc([N+](=O)[O-])cc2)cc1 -1.27%
Cc1cc(/C=C2/NC(=O)N(c3ccccc3)C2=O)c(C)n1-c1cccnc1 5.85%
Cc1cc(C=C2C(=O)c3ccccc3C2=O)c(C)n1-c1cccc(C(=O)O)c1 24.6%

From PubChem BioAssay AID1117319 (Southern Research Institute, 2015)
